We go through 20 molecules from PubChem BioAssay (EPA / NIEHS).

Each structure is given as a SMILES string. Active and inactive are the calls of the source. How the source made its calls: active means hit-call score of the fitted dose curve at least 0.9, where 1 is the maximum; inactive means score below 0.9.

Holding throughout (settings): mRNA level, 48 h; actives raise or lower the signal
Read-out in one assay: CYP4A11 (gene 1579)
Kind of assay: LTEA_HepaRG_CYP4A11: Life Technologies and Expression Analysis (LTEA) Assay for CYP4A11 using HepaRG (AID 2283486). The essentials: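 CYP4A11 transcript levels were quantified by TaqMan qRT-PCR after HepaRG human liver cells were treated for 48 hours with test chemicals (top 100 uM, half-log dilutions, 0.5% DMSO). Gain or loss of signal was fitted relative to DMSO.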

Read-out in assay [1]: Cytochrome P450 3A4 (Homo sapiens) (UniProt P08684)
The experiment in a line: LTEA_HepaRG_CYP3A4: Life Technologies and Expression Analysis (LTEA) Assay for CYP3A4 using HepaRG (AID 2283487). The essentials: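 Differentiated HepaRG cells in serum-free induction medium exposed in duplicate for 48 h to 8 half-log concentrations up to 100 uM in 0.5% DMSO. CYP3A4 mRNA measured by qRT-PCR normalized to ACTB, GAPDH and POLR2A; bidirectional fit versus DMSO.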

Read-out in assay [2]: DNA damage-inducible transcript 3 (DDIT3), DDIT3 (gene 1649)
The experiment in a line: LTEA_HepaRG_DDIT3: Life Technologies and Expression Analysis (LTEA) Assay for DNA damage-inducible transcript 3 (DDIT3) using HepaRG (AID 2283488). The essentials:
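HepaRG cells, 48 h after plating, exposed 48 h in serum-free induction medium to 8 half-log concentrations up to 100 uM in 0.5% DMSO, in duplicate. DDIT3 mRNA measured by TaqMan qRT-PCR, normalized to ACTB, GAPDH and POLR2A. Fitted bidirectionally against DMSO.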

Read-out in assay [3]: Pro-epidermal growth factor (Homo sapiens) (UniProt P01133)
The experiment in a line: LTEA_HepaRG_EGF: Life Technologies and Expression Analysis (LTEA) Assay for Epidermal growth factor (EGF) using HepaRG (AID 2283489). The method in brief: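 qRT-PCR readout of EGF transcript after 48 h chemical exposure of HepaRG cells; eight concentrations from 100 uM down in half-log steps, duplicate wells, 0.5% DMSO vehicle. Bidirectional curve fitting against DMSO baseline.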

Read-out in assay [4]: Early growth response protein 1 (EGR1) transcription factor, EGR1 (gene 1958)
The experiment in a line: LTEA_HepaRG_EGR1: Life Technologies and Expression Analysis (LTEA) Assay for Early growth response protein 1 (EGR1) transcription factor using HepaRG (AID 2283490). The method in brief:
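Read-out is EGR1 mRNA level by qRT-PCR, normalized to three housekeeping genes and analysed for gain or loss of signal against 0.5% DMSO. Source cells: human HepaRG, treated 48 h at up to 100 uM in half-log dilutions.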

Read-out in assay [5]: Ezrin (EZR), EZR (gene 7430)
The experiment in a line: LTEA_HepaRG_EZR: Life Technologies and Expression Analysis (LTEA) Assay for Ezrin (EZR) using HepaRG (AID 2283491). The essentials:
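Differentiated human HepaRG cells, 48 h after plating, were exposed in serum-free induction medium for 48 hours to eight half-log concentrations up to 100 uM in 0.5% DMSO. EZR mRNA was measured by TaqMan qRT-PCR, normalized to ACTB, GAPDH and POLR2A, and fitted bidirectionally against DMSO.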

Read-out in assay [6]: Cytochrome P450 3A7 (Homo sapiens) (UniProt P24462)
The experiment in a line: LTEA_HepaRG_CYP3A7: Life Technologies and Expression Analysis (LTEA) Assay for CYP3A7 using HepaRG (AID 2283492). The essentials: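 CYP3A7 transcript levels were read by TaqMan qRT-PCR on Fluidigm arrays after 48 h chemical exposure of human HepaRG cells, with housekeeping-gene normalisation. Eight half-log concentrations up to 100 uM in 0.5% DMSO were tested in duplicate.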

Read-out in assay [7]: Fatty Acid-Binding Protein 1 (FABP1), FABP1 (gene 2168)
The experiment in a line: LTEA_HepaRG_FABP1: Life Technologies and Expression Analysis (LTEA) Assay for Fatty Acid-Binding Protein 1 (FABP1) using HepaRG (AID 2283494). The method in brief:
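HepaRG, 48 h post-plating switched to serum-free induction medium, then dosed 48 h (duplicate, 8 pts, ≤100 uM, 0.5% DMSO). RNA → Fluidigm TaqMan qRT-PCR, FABP1 normed to ACTB/GAPDH/POLR2A. Bidirectional curve fit vs DMSO.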

Read-out in assay [8]: Cytochrome P450 4A22 (Homo sapiens) (UniProt Q5TCH4)
The experiment in a line: LTEA_HepaRG_CYP4A22: Life Technologies and Expression Analysis (LTEA) Assay for Cytochrome P450 4A22 (CYP4A22) using HepaRG (AID 2283495). The method in brief: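 HepaRG, 48 h post-plating -> serum-free induction medium; dosed 48 h, duplicate, 8 conc. (100 uM top, half-log), 0.5% DMSO. Readout: CYP4A22 mRNA by qRT-PCR, ACTB/GAPDH/POLR2A normalization; gain/loss fit relative to DMSO.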

Read-out in another assay: CYP3A5 (gene 1577)
Kind of assay: LTEA_HepaRG_CYP3A5: Life Technologies and Expression Analysis (LTEA) Assay for CYP3A5 using HepaRG (AID 2283493). The essentials: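 HepaRG cells, plated 48 h then in serum-free induction medium, dosed in duplicate for 48 h with eight half-log concentrations up to 100 uM in 0.5% DMSO. Gene mRNA by Fluidigm TaqMan qRT-PCR, normalized to ACTB, GAPDH, POLR2A.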

Sequence of Cytochrome P450 3A7 (Homo sapiens) (P24462 whole entry, looked up): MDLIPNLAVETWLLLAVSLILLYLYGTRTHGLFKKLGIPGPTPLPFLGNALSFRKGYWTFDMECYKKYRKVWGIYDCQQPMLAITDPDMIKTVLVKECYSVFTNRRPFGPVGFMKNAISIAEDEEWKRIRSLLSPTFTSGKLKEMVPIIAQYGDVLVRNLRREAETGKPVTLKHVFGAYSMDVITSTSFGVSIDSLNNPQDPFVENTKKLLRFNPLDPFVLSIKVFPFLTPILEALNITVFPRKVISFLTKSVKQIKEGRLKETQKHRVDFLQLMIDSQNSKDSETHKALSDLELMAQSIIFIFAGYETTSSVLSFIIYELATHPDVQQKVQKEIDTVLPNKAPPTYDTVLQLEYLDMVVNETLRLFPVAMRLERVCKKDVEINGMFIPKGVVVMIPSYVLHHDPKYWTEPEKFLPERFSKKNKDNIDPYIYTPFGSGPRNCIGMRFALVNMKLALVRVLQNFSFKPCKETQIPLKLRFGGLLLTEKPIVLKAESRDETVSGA
Sequence of Cytochrome P450 3A4 (Homo sapiens) (P08684 whole entry, looked up): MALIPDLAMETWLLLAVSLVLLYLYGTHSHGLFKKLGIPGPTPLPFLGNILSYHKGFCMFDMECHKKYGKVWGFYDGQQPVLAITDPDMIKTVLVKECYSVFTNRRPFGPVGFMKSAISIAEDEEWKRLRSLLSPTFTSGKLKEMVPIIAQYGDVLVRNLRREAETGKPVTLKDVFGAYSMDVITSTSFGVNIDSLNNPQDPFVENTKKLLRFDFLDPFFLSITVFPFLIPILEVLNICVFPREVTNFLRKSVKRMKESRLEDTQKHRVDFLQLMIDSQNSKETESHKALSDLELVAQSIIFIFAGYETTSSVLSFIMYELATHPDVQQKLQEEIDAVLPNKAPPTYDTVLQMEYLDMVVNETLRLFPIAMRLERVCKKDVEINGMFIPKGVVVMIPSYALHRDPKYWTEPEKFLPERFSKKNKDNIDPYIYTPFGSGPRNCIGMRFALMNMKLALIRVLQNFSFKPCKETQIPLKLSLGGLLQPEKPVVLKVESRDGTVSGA

As a reminder, the AC50 is the midpoint of the concentration-response curve, whichever way the signal moves. In the case of `COc1ccc2cc(S(=O)(=O)N[C@H](CC(=O)N[C@H](Cc3ccc(CN4[C@H](C)CCC[C@@H]4C)cc3)C(=O)N(C)C(C)C)c3ccc4c(c3)OCO4)ccc2c1`, the concentration at half-maximal activity (AC50) was 20.7 µM (active) with CYP4A11 (gene 1579); 24 µM (active) in assay [1]; 20.4 µM (active) in assay [2]; 33.3 µM (active) in assay [4]; 25.2 µM (active) in [6]; 12.1 µM (active) in assay [7]. Besides, the AC50 in [8] was 2.63 µM (active). Besides, the result in [3] and in [5] was inactive.

Regarding `O=C1CCC(C2CCCCC2)CC1`, the molecule was classed as inactive (with CYP4A11 (gene 1579); in assay [2]; in [3]; in assay [4]; in assay [5]; in [6]). In addition, the molecule was classed as inactive in assay [7] and in assay [8]. Also, the AC50 in assay [1] was 32.5 µM (active).

Take `CCCCCCCCN(C)CCCCCCCC`: the outcome (with CYP4A11 (gene 1579); in [1]; in [2]; in assay [3]; in assay [5]; in [6]) was inactive. Besides, the molecule was called inactive (in the assay with CYP3A5 (gene 1577); in assay [7]; in assay [8]).

`Cc1cc2c(cc1C(F)(F)F)N(C(=O)Nc1ccc(Oc3cccnc3C)nc1)CC2`: the AC50 with CYP4A11 (gene 1579) was 52.6 µM (active); in assay [1] it was 1.89 µM (active); with CYP3A5 (gene 1577) it was 73.1 µM (active); in assay [7] it was 11.6 µM (active); in [8], 29.6 µM (active). The outcome in [2], in [3], in assay [5] and in assay [6] was inactive.

For the molecule `Cc1c2ccccc2c(C)c2c1ccc1ccccc12`, the AC50 is 33.2 µM (active) in the assay with CYP4A11 (gene 1579); 78.8 µM (active) in assay [1]; 33.9 µM (active) in [2]; 19.9 µM (active) in assay [3]; 30.3 µM (active) in assay [6]; 50 µM (active) in [7]. Moreover, in assay [8], the AC50 was 51.9 µM (active). Besides, the outcome in assay [5] was inactive.

Regarding `CCCCCCCCCCCO`, the outcome (in the assay with CYP4A11 (gene 1579); in assay [1]; in [2]; in [3]; in [5]; in assay [6]) was inactive. In addition, the result in assay [7] and in assay [8] was inactive.

As to `CC(C)(c1cc(Br)c(O)c(Br)c1)c1cc(Br)c(O)c(Br)c1`, the molecule was called inactive (with CYP4A11 (gene 1579); in assay [1]; in assay [2]; in [3]; in [5]; in assay [7]). The molecule was called inactive in assay [8]. Moreover, the AC50 in [6] is 9.73 µM (active).

Regarding `OCCO`, the outcome (with CYP4A11 (gene 1579); in assay [1]; in assay [2]; in [5]; in assay [6]; in assay [7]) was inactive.

Regarding `O=C1c2ccccc2C(=O)N1CCc1noc(-c2ccc(CN3CCCCCC3)s2)n1`, the molecule was called inactive (with CYP4A11 (gene 1579); in assay [1]; in [2]; in [3]; in [5]; in assay [6]). Besides, the outcome in assay [7] and in assay [8] was inactive.

As for `CCCCCCCC[Si](OCC)(OCC)OCC`, the molecule was called inactive (in the assay with CYP4A11 (gene 1579); in assay [1]; in [2]; in assay [3]; in [5]; in assay [6]). The molecule was classed as inactive (with CYP3A5 (gene 1577); in assay [7]; in assay [8]).

Take `CC(C)(O)c1ccc(CNC(=O)c2cccnc2Oc2ccc3nonc3c2)cc1`: the molecule was called inactive (with CYP4A11 (gene 1579); in assay [2]; in assay [3]; in assay [5]; in assay [7]; in assay [8]). Moreover, the AC50 in [1] is 8.42 µM (active); in assay [6] it was 6.62 µM (active).

Turning to `Cc1cc(F)ccc1-c1cc(N2CC[C@@H](O)[C@H]2CO)ncc1N(C)C(=O)C(C)(C)c1cc(C(F)(F)F)cc(C(F)(F)F)c1`, the AC50 with CYP4A11 (gene 1579) was 15.7 µM (active); in [1], 0.588 µM (active); in [2], 71.1 µM (active); in assay [3], 5.44 µM (active); in assay [5] it was 20.8 µM (active); in [7], 13.9 µM (active). For the same molecule, the AC50 in [8] was 16.4 µM (active). Besides, the molecule was called inactive in assay [6].

In the case of `CC1(C)NC(=O)N(c2ccc([N+](=O)[O-])c(C(F)(F)F)c2)C1=O`, the AC50 was 69.3 µM (active) in the assay with CYP4A11 (gene 1579); 75.7 µM (active) in [2]; 93 µM (active) in assay [5]; 66.7 µM (active) in [7]; 67.4 µM (active) in assay [8]. The molecule was called inactive in assay [3] and in assay [6].

As to `O=C(O)Cn1c(=O)n(Cc2ccc(Br)cc2F)c(=O)c2ccc(Cl)cc21`, the molecule was called inactive (with CYP4A11 (gene 1579); in [2]; in assay [3]; in assay [5]; in assay [7]; in [8]).

For the molecule `NCc1cccc(C2CCN(C(=O)c3ccc(C#Cc4ccccc4F)o3)CC2)c1`, the AC50 is 82.4 µM (active) with CYP4A11 (gene 1579); 75.2 µM (active) in assay [1]; 75.4 µM (active) in [2]; 77.7 µM (active) in [6]; 81 µM (active) in assay [8]. The call in [3], in assay [5] and in assay [7] was inactive.

With `CCCCOC(=O)c1ccc(O)cc1`, the molecule was called inactive (with CYP4A11 (gene 1579); in assay [1]; in [2]; in assay [3]; in assay [5]; in [6]). The molecule was called inactive (with CYP3A5 (gene 1577); in assay [7]; in [8]).

With `OC12N=C(c3ccccc3)SC1Cc1cc(Cl)ccc12` (centres undefined), the AC50 is 49 µM (active) in the assay with CYP4A11 (gene 1579); 81.3 µM (active) in assay [1]; 2.33 µM (active) in [2]; 59 µM (active) in assay [6]; 34.4 µM (active) in assay [7]; 63.2 µM (active) in assay [8]. In addition, the result in assay [3] and in assay [5] was inactive.

On to `CN1C(=O)N(c2ccccc2Br)Cc2cnc(Nc3ccc4c(c3)OCC(CO)O4)nc21` (centres undefined), for which the AC50 is 50 µM (active) in the assay with CYP4A11 (gene 1579); 89.6 µM (active) in [1]; 40.5 µM (active) in assay [2]; 50 µM (active) in [6]; 58.8 µM (active) in assay [7]; 50 µM (active) in assay [8]. The result in assay [3] and in [5] was inactive.

As to `O=C(Nc1ccc(Cl)cc1)Nc1ccc(Cl)c(Cl)c1`, the AC50 with CYP4A11 (gene 1579) is 28.7 µM (active); in assay [2] it was 26.6 µM (active); in assay [3], 50 µM (active); in [7], 16.7 µM (active); in assay [8], 24.2 µM (active). The result (in assay [5]; with CYP3A5 (gene 1577)) was inactive.

Consider `CO[C@H]1/C=C/O[C@@]2(C)Oc3c(C)c(O)c4c(O)c(c(/C=N/N5CCN(C)CC5)c(O)c4c3C2=O)NC(=O)/C(C)=C\C=C\[C@H](C)[C@H](O)[C@@H](C)[C@@H](O)[C@@H](C)[C@H](OC(C)=O)[C@@H]1C`, for which the AC50 with CYP4A11 (gene 1579) was 0.593 µM (active); in assay [7], 0.486 µM (active). Also, the molecule was called inactive in [2], in [3], in [4], in assay [5] and in [8].
